Source: PubChem BioAssay AID1159580 (chemical genetic matrix, 2015)
Several values for one entry are separate records, joined by “and”; a condition that tells them apart may be missing. Equal entries are not always repeated. Among all 5,500 compounds or so, about 2,000 (36%) were called active. Not shown: some 18% with an inconclusive outcome. Cut-off read from the data, not from the text of the source: active = normalized growth mostly below about 0.91 (no sharp cut-off); inconclusive = no clear call, values can overlap the other calls; inactive = mostly above about 0.92. This is one part of the list.

Assay: chemical genetic growth profiling, strain panel (AID 1159580);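 note: tested at 20 µM; growth read once vehicle control cultures reached saturation at 30 °C; 1 = growth at the plate median or of vehicle wells; lower values mean less growth of the strain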
Settings: S. cerevisiae deletion strains, growth OD

Measured: normalized growth

Oc1cc(O)c2c(c1)O[C@H](c1ccc(O)c(O)c1)[C@@H](O)C2
inactive: locus YAL021C, strain ccr4, stronger effect = lower value 1.03 | locus YAL026C, strain drs2, stronger effect = lower value 1.01 | locus YAL030W, strain snc1, stronger effect = lower value 1.01 | locus YBL061C, strain skt5, stronger effect = lower value 1.01 | locus YBR009C, strain hhf1, stronger effect = lower value 0.993 | locus YBR021W, strain FUR4, stronger effect = lower value 1.05 | locus YBR023C, strain chs3, stronger effect = lower value 1.02 | locus YBR171W, strain sec66, stronger effect = lower value 1.01 | locus YBR229C, strain ROT2, stronger effect = lower value 0.957 | locus YBR231C, strain swc5, stronger effect = lower value 1.01 | locus YBR279W, strain paf1, stronger effect = lower value 1.01 | locus YCL011C, strain gbp2, stronger effect = lower value 1.01 | locus YCL016C, strain dcc1, stronger effect = lower value 1.01 | locus YCL029C, strain bik1, stronger effect = lower value 0.972 | locus YCL061C, strain MRC1, stronger effect = lower value 1.01 | locus YCL069W, strain vba3, stronger effect = lower value 1 | locus YCR088W, strain abp1, stronger effect = lower value 1.01 | locus YDL005C, strain med2, stronger effect = lower value 1.01 | locus YDL035C, strain GPR1, stronger effect = lower value 0.985 | locus YDL040C, strain nat1, stronger effect = lower value 1 | locus YDL074C, strain BRE1, stronger effect = lower value 1 | locus YDL101C, strain DUN1, stronger effect = lower value 0.979 | locus YDL185W, strain tfp1, stronger effect = lower value 0.978 | locus YDL192W, strain arf1, stronger effect = lower value 0.992 | locus YDR001C, strain nth1, stronger effect = lower value 0.994 | locus YDR069C, strain doa4, stronger effect = lower value 1.02 | locus YDR101C, strain arx1, stronger effect = lower value 1.03 | locus YDR137W, strain rgp1, stronger effect = lower value 1.03 | locus YDR159W, strain sac3, stronger effect = lower value 1 | locus YDR162C, strain NBP2, stronger effect = lower value 0.962 | locus YDR195W, strain ref2 0.972 | locus YDR297W, strain sur2, stronger effect = lower value 1.01 | locus YDR318W, strain mcm21, stronger effect = lower value 0.981 | locus YDR334W, strain swr1, stronger effect = lower value 1 | locus YDR335W, strain msn5, stronger effect = lower value 1.01 | locus YDR388W, stronger effect = lower value 0.963 | locus YDR392W, strain spt3, stronger effect = lower value 0.981 | locus YDR502C, strain sam2, stronger effect = lower value 1.01 | locus YEL003W, strain gim4, stronger effect = lower value 1.02 | locus YEL037C, strain rad23, stronger effect = lower value 1.01 | locus YEL061C, strain CIN8 (second series), stronger effect = lower value 1 | locus YEL061C, strain CIN8, stronger effect = lower value 0.988 | locus YER015W, strain faa2, stronger effect = lower value 1 | locus YER016W, strain bim1, stronger effect = lower value 0.997 | locus YER110C, stronger effect = lower value 0.98 | locus YER111C, strain swi4, stronger effect = lower value 0.988 | locus YER155C, strain BEM2 (second series), stronger effect = lower value 1.01 | locus YER155C, strain BEM2, stronger effect = lower value 0.991 | locus YER167W, strain BCK2, stronger effect = lower value 0.994 | locus YFR010W, strain ubp6, stronger effect = lower value 1.02 | locus YGL078C, strain dbp3, stronger effect = lower value 0.99 | locus YGL086W, strain mad1, stronger effect = lower value 1.04 | locus YGL167C, strain pmr1, stronger effect = lower value 1.01 | locus YGL173C, strain kem1, stronger effect = lower value 1.01 | locus YGL227W, strain vid30, stronger effect = lower value 1 | locus YGL240W, strain doc1, stronger effect = lower value 1.01 | locus YGL248W, strain PDE1, stronger effect = lower value 0.988 | locus YGL253W, strain hxk2, stronger effect = lower value 1.01 | locus YGR078C, strain PAC10, stronger effect = lower value 0.976 | locus YGR135W, strain pre9, stronger effect = lower value 0.966 | locus YGR252W, strain gcn5, stronger effect = lower value 0.947 | locus YHR013C, strain ard1, stronger effect = lower value 0.984 | locus YHR027C, strain rpn1, stronger effect = lower value 1.01 | locus YHR030C, strain SLT2, stronger effect = lower value 0.996 and 0.983 | locus YHR079C, strain IRE1 (second series), stronger effect = lower value 0.979 | locus YHR079C, strain IRE1, stronger effect = lower value 0.974 | locus YHR094C, strain hxt1, stronger effect = lower value 0.972 | locus YHR129C, strain ARP1, stronger effect = lower value 0.998 | locus YHR142W, strain chs7, stronger effect = lower value 1.03 | locus YHR200W, strain rpn10, stronger effect = lower value 0.975 | locus YIL066C, strain RNR3, stronger effect = lower value 0.992 | locus YIL073C, strain SPO22, stronger effect = lower value 1.02 | locus YIL125W, strain kgd1, stronger effect = lower value 1 | locus YIR030C, strain dcg1, stronger effect = lower value 0.994 | locus YJL092W, strain hpr5, stronger effect = lower value 1 | locus YJL095W, strain BCK1 (second series), stronger effect = lower value 1 | locus YJL095W, strain BCK1, stronger effect = lower value 0.977 and 0.984 | locus YJL115W, strain asf1, stronger effect = lower value 1 | locus YJL129C, strain trk1, stronger effect = lower value 1.01 | locus YJL134W, strain LCB3, stronger effect = lower value 0.989 | locus YJL154C, strain vps35, stronger effect = lower value 1 | locus YJL164C, strain tpk1, stronger effect = lower value 1.01 | locus YJL166W, strain qcr8, stronger effect = lower value 1.02 | locus YJL168C, strain set2, stronger effect = lower value 0.99 | locus YJL187C, strain SWE1 (second series), stronger effect = lower value 0.971 | locus YJL187C, strain SWE1, stronger effect = lower value 1.01 | locus YJR043C, strain POL32, stronger effect = lower value 1.01
